Inhibition data for 25 compounds are collected here from PubChem BioAssay AID492973 (The Scripps Research Institute Molecular Screening Center, 2010).

Unmarked numbers belong to inactive results. Activity calls are given as the source filed them.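 The calls were made as follows: active = inhibition above 50% of the enzyme in parasite cell lysate; inactive = the rest.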

The nature of the experiment: PfM17LAP inhibitors in parasite extract, late-stage follow-up, cell lysate, fluorescence, Plasmodium falciparum lysate, powder samples (AID 492973). As to conditions: P. falciparum cell lysate, H-Leu-NHMec fluorescence; at 5 µM; active compounds read high.
With `O=c1cc(-c2ccc(Cl)c(Cl)c2)[nH][nH]1`, the inhibition (in general, the percentage by which the read-out fell short of the control) was 13%.

For the compound `CCOC(=O)c1c(NC(=O)[C@@H]2C3CCC(O3)[C@@H]2C(=O)O)sc(C)c1-c1ccc(C)cc1` (stereo not given in full), the inhibition was 29%.

With `CCOC(=O)c1c(-c2cccc(C)c2)csc1NC(=O)[C@H]1CC=CC[C@H]1C(=O)O`, the inhibition was 26%. With `COC(=O)c1c(NC(=O)[C@H]2CCCC[C@H]2C(=O)O)sc2c1CCCCC2` the figure was 65% (active). With `CCc1cc2cc(OC)ccc2nc1SCC(=O)Nc1cc(OC)c(OC)cc1C(=O)O` the figure was 68% (active). Regarding `CCc1cc2ccc(C)cc2nc1SCC(=O)Nc1cc(OC)c(OC)cc1C(=O)O`, the inhibition was 69% (active). Turning to `COc1cc(NC(=O)CSc2nnc3c(C)cc4cc(C)cc(C)c4n23)c(C(=O)O)cc1OC`, the inhibition was 55% (active). With `CC(C)c1ccc(NC(=O)[C@H]2CCCC[C@H]2C(=O)O)cc1` the figure was 27%. As for `Cc1cc(C(=O)COC(=O)c2ccc[nH]c2=O)c(C)n1-c1ccc(F)cc1`, the figure is 32%; as for `C=CCn1c(SCC(=O)Nc2cccc3ccccc23)nc(O)c(CC)c1=O`, 31%. With `COC(=O)c1cccc(NC(=O)CSc2nc(C)cc(=O)[nH]2)c1` the figure was 26%.

`S=c1nc(-c2cccc(Cl)c2)[nH][nH]1`: the inhibition was 22%. In the case of `Cc1ccc(Nc2nnc(SC3CCOC3=O)s2)cc1` (stereo not given), the inhibition was 57% (active). With `CCCCc1c(O)nc(SCC(=O)Nc2ccc3c(c2)CCC3)[nH]c1=O` the figure was 21%. With `COC(=O)c1c(-c2ccco2)csc1NC(=O)[C@H]1CC=CC[C@H]1C(=O)O` the figure was 51% (active); with `Cc1ccc(-n2c(C)cc(C(=O)COC(=O)c3ccc[nH]c3=O)c2C)cc1`, 43%; with `CCN(CC)c1ccc(NC(=O)CSc2nc(C)cc(=O)[nH]2)cc1`, 52% (active). As for `O=C(O)Cc1ccc(NC(=O)Nc2ccc(Br)cc2)cc1`, the figure is 41%; as for `O=C(CSc1nnc(Nc2ccccc2)s1)NN1C(=O)NC2(CCCCC2)C1=O`, 57% (active); as for `COc1ccc(C(C)(C)C)cc1NC(=O)[C@H]1CC=CC[C@H]1C(=O)O`, 40%. Regarding `COc1ccc(NC(=O)CSc2nc(O)cc(=O)n2C)cc1`, the inhibition was 29%. As to `O=C(Nc1cccc(Cl)c1)[C@H]1CC=CC[C@H]1C(=O)O`, the inhibition is 24%.

`CCOc1ccc(NC(=O)Nc2ccc3nccnc3c2)cc1`: the inhibition is 25%. With `Cc1cc(C(=O)COC(=O)c2ccc[nH]c2=O)c(C)n1-c1ccccc1` the figure was 36%.

Turning to `O=C(CSc1nccc(=O)[nH]1)Nc1ccc(Br)c(Cl)c1`, the inhibition is 43%.
